# Bioassay records deposited in PubChem BioAssay by National Center for Advancing Translational Sciences (NCATS).
# Sampled rows, rich in hits. Any-hit rate of the full collection: about 10%.
# Lamin A splicing: changes lamin A minigene splicing in HeLa cells | AID 1487 | HeLa LMNA splicing GFP/RFP minigene ratio, 48 h | 200,000 tested, 0.01% active | Potency, µM (series often up to 46.1 µM), inactives show top-dose ratio change, negative = inhibition, actives largely listed as inhibitors; active means well fitted inhibition curve with a large enough effect in the signal ratio, with a control signal flat, not every such curve was filed as active; inconclusive means small, poorly fitted or top-dose-only effect, or effect the other way, or a change in a side signal; the % refers to the signal ratio; further: potency means the concentration at half of the fitted maximal effect
#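 S3 HeLa cells stably expressing lamin A-EGFP splicing minigene plus DsRed2, 600 cells/well, 48 h compound exposure at 37C. Laser-scanning cytometry; analysed as GFP (500-530 nm)/RFP (575-640 nm) total intensity ratio; 0.5% DMSO vehicle.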
# ALDH1A1 block: ALDH1A1 (human) enzyme inhibition. P00352. Purified ALDH1A1, NADH fluorescence, propionaldehyde substrate. Potency, µM (series often up to 75.3 µM), for inactives: top-dose activity, negative = inhibition, usual class: inhibitors. 220,000 tested, 7.3% active. AID 1030;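 further: potency means the concentration at half of the fitted maximal effect; plate controls were no enzyme wells and a reference inhibitor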
# Target sequence (P00352 whole entry, looked up): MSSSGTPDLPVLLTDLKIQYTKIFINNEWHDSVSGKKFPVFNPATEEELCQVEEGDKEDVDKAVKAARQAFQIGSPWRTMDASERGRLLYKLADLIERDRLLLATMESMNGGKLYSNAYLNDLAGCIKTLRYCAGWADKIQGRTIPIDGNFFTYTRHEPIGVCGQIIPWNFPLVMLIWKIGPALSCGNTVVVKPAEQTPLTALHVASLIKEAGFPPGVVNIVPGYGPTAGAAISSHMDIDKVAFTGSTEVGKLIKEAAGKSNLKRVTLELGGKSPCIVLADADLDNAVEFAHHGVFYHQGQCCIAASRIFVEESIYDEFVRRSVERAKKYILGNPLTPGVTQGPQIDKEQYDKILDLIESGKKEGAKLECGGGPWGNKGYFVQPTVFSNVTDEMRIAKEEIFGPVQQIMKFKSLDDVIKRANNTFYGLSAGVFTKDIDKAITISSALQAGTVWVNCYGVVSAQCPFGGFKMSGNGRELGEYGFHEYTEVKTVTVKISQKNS
# PNC assembly inh: inhibitors of perinucleolar compartment assembly; PC3M PTB-GFP, PNC prevalence imaging, 16 h; hits give low values; activity change (PNC), negative = inhibition, % at 10 µM; 140,000 tested, 3.1% active;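 active means readout at or below -70, meaning at least 70% loss of cells showing the perinucleolar compartment, a nuclear body marking cancer cells; inconclusive means readout between -30 and a set limit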;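 further: plate controls were DMSO wells for no effect and camptothecin positive control wells for full effect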
#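 PC3M cells stably expressing PTB-GFP, 750–1000 cells/well, treated 16 h at 37 °C with compound (23 nl of library stock), in duplicate. After paraformaldehyde fixation and Hoechst stain, imaged at 20x; PNC prevalence scored by image analysis.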
# KinaseGlo FLuc: counter-screen: inhibitors of Kinase-Glo firefly luciferase; Potency, µM (highest dose often 38.3 µM), without a hit: at the top dose activity change, negative = inhibition, most hits filed as inhibitors; Q27757; 200,000 tested, 0.28% active; Kinase-Glo luciferase, ATP luminescence, 8 min; AID 1379; active means well fitted inhibition curve with a large enough effect; inconclusive means small, poorly fitted or top-dose-only effect; further: potency means the concentration at half of the fitted maximal effect; nearly all actives have a fitted effect of over 60% in size
#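 Compound is pinned into ATP-containing buffer (10 uM ATP, imidazole pH 7.2, 7 mM MgCl2). Kinase-Glo luciferase reagent is then added. Light output is recorded following an 8-min room-temperature incubation.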
# HPGD block: blocks human HPGD enzyme activity; P15428; purified HPGD, NADH fluorescence kinetic, PGE2 substrate; AID 894; Potency, µM, without a hit: at the top dose activity change, negative = inhibition, hits mostly inhibitors; 150,000 tested, 4.3% active; further: potency means the concentration at half of the fitted maximal effect
# Target sequence (P15428 whole entry, looked up): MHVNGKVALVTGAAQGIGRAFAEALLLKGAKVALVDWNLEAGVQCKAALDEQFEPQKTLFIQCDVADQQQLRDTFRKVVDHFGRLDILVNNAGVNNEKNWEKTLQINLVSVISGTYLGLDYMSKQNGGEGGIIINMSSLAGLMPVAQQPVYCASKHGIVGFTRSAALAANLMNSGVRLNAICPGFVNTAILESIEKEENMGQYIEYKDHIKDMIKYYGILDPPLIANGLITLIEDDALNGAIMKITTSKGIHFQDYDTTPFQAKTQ
#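 NADH formation kinetics: reaction with 30 uM PGE2 and 1 mM NAD+ (final), 20 nM enzyme, Tris-HCl pH 8 with Tween 20, after 15 min compound preincubation at room temperature. Fluorescence change, last versus first of five reads.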
# * hit, by the source's call; ? = inconclusive; . = not tested or not shown; [ ] = dose if it differs, or a comment. Unless noted, the call rests on the fitted dose curve; in most records, active means well fitted inhibition curve with a large enough effect (not every such curve was filed as active); inconclusive means small, poorly fitted or top-dose-only effect, or another doubt; inactive means no such curve, though single readings can be large or run the other way. Unless noted, on the % scale 0 is the no-effect control and ±100 the full control effect.
SMILES,Lamin A splicing,ALDH1A1 block,PNC assembly inh,KinaseGlo FLuc,HPGD block
O=CN/C=C/c1cc(F)cc(F)c1F,.,-13.4%,.,-0.3%,-1.9%
COc1ccc(NC(=O)C2CCN(c3nnnn3-c3ccccc3)CC2)cc1,-9.4%,12.6µM*,?,-3.5%,-8.0%
Cc1cccc(C(=O)OCc2cc(=O)n3ccsc3n2)c1,6.7%[46 µM],.,.,.,.
S=c1[nH]ccn1-c1cccc(Cl)c1,-9.1%,-9.1%,-8.9,-3.5%,-26.3%
CCOC(=O)c1c(C)c(C(=O)N2CCN(c3ccccc3)CC2)c(C)n1C,.,-3.9%,.,1.8%,.
O=C(N/N=C/c1ccc(Cl)cc1Cl)c1n[nH]c2c1CCCC2,?,12.5%,-84.2*,-0.7%,-5.7%
O=c1c(Cc2ccccc2)c(O)ccn1C1CCCCCCC1,-25.6%[46 µM],5.5%,.,0.2%,.
S=c1[nH]nc(C2CCCCC2)n1/N=C/c1ccccn1,.,3.55µM*,.,-0.4%,.
Sc1ccc2ccccc2c1CNCc1ccccc1,.,-8.4%[13.5 µM],.,-6.5%[7.66 µM],-6.6%
Cn1c(=O)c2nc(SCC(=O)Nc3cc(Cl)cc(Cl)c3)n(C)c2n(C)c1=O,16.8%[46 µM],.,.,.,.
O=C(CSc1ncnc2nc[nH]c12)Nc1ccccc1C(F)(F)F,4.1%,-0.3%,?,7.4%,8.91µM*
Cc1ccc2c(c1)Oc1ccc(NC(=O)CCl)cc1C(=O)N2,.,11.2µM*,.,0.0%,.
O=C(CCNc1ccc(Br)cc1)c1cccc([N+](=O)[O-])c1,?,0.631µM*,.,-1.5%,.
CCOC(=O)N1CCN(C(=O)c2ccc(N3C(=O)CCC3=O)cc2)CC1,-5.2%,20.8%,-89.2*,-0.1%,-2.1%
COc1cc(C)c(S(=O)(=O)N2CCOCC2)cc1C,2.2%,-2.4%,-100.0*,-1.9%,-8.8%
COc1ccc(CN2CCN(C(=O)c3ccc(-c4ccccc4)cc3)CC2)c(OC)c1OC,.,?,.,-1.0%,.
O=S(=O)(NCc1csc(-c2cccnc2)n1)c1ccc(Cl)s1,-11.7%,6.0%,?,2.5%,-9.9%
O=C(CCSCc1cccc(Cl)c1)NCCC1=CCCCC1,2.2%,-9.4%,-1.8,1.6%,?
COc1ccc2c(c1)C(=O)[C@@H](OC(=O)Nc1ccc(C)c(Br)c1)[C@H](c1ccc(OC)c(Br)c1)O2,.,2.0%,.,1.7%,-12.4%
C=CCn1c(C2CCCCC2)n[nH]c1=S,-2.9%[46 µM],6.2%,.,1.5%,.
CN1C(=O)CC(Sc2ccccc2C(=O)O)C1=O (stereo not drawn),10.0%,-15.2%,-29.9,-2.6%,-5.1%
O=C(N/N=C/C=C/c1ccccc1)c1n[nH]c2c1CCC2,?,12.1%,-98.2*,-5.4%,-19.9%
C=CCNC(=O)c1ccc(N(C)S(=O)(=O)c2ccc(OC)cc2)cc1,-1.3%,?,12.7,-0.8%,2.82µM*
O=C(O)CCCN1C(=O)/C(=C\c2ccco2)SC1=S,3.1%[46 µM],?,.,-7.9%,.
COc1ccccc1-c1ccc(=O)n(CC(=O)Nc2ccc(C(=O)N3CCCC3)cc2)n1,-5.2%,?,-11.2,-1.9%,14.1µM*
SMILES,Lamin A splicing,ALDH1A1 block,PNC assembly inh,KinaseGlo FLuc,HPGD block
O=C(O)c1c(Cl)cccc1Cl,.,-5.9%,.,.,-9.0%
O=c1c(CN2CCN(Cc3ccccc3)CC2)coc2ccc(Cl)cc12,6.2%,8.91µM*,-3.3,0.5%,-8.4%
O=c1cc(-c2cc3ccccc3oc2=O)c2ccc(O)cc2o1,.,?,.,1.7%,?
O=C(CCn1cnc2ccccc2c1=O)NCc1ccccc1,14.2%[46 µM],.,.,.,.
CCS(=O)(=O)c1ccc(NC(=O)c2ccccc2Cl)c(O)c1,2.2%,15.8µM*,-8.0,6.5%,-19.9%
N[C@](CC1c2ccccc2Oc2ccccc21)(C(=O)O)[C@H]1C[C@@H]1C(=O)O,.,1.7%,.,.,.
CCCn1c(C)nc2c(NCCCCN(C)C)nc(C)nc21,.,3.9%,.,-3.9%,-5.2%
COc1ccc2cc(C(=O)N3CCOCC3)sc(=O)c2c1OC,6.4%,9.1%,19.2,-6.8%,22.4µM*
Cc1ccc(/C=C(\NC(=O)c2ccccc2)C(=O)NCCc2ccccn2)o1,2.2%,22.4µM*,-9.2,-1.9%,-17.7%
Cc1ccnc(SCc2cc(=O)c(OC(=O)c3ccc(S(=O)(=O)N(C)C)cc3)co2)n1,-6.8%,1.4%,-108.8*,4.8%,-5.7%
CC(C)(C)c1ccc(-c2nnc(SCCN3C(=O)c4ccccc4C3=O)o2)cc1,14.5%,-14.8%,37.2,0.9%,17.8µM*
CCOc1ccc(-n2c(SC(C)C(=O)OC)nc3c([nH]c4ccccc43)c2=O)cc1 (stereo not drawn),10.1%[46 µM],.,.,.,.
CCOC(=O)c1c(N)sc2c1CCS(=O)(=O)C2,7.6%,28.2µM*,-4.1,-4.3%,39.8µM*
COc1ccc(N2C(=O)CC(N3CCOCC3)C2=O)cc1 (stereo not drawn),0.3%,25.1µM*,?,1.7%,-8.7%
COc1cc(-c2nnc3sc(Cc4ccccc4)nn23)cc(OC)c1OC,7.7%,22.4µM*,21.6,-1.2%,?
Cc1ccc([N+](=O)[O-])cc1S(=O)(=O)N1CCNCC1,.,4.5%,.,3.2%,.
c1ccc2c(c1)ncn2CCCCOc1ccc2c(c1)CCC2,?,14.1µM*,50.5,-1.5%,?
Cc1ccc(S(=O)(=O)Nc2ccc3c(c2)CCC3)cc1C,?,-5.6%,8.1,3.0%,-6.0%
CC1CN(c2nc3ccccn3c(=O)c2/C=C(\C#N)S(=O)(=O)c2ccccc2)CC(C)O1 (stereo not drawn),12.6%,12.6µM*,15.2,-1.1%,17.8µM*
COP(=O)(OC)OC(c1ccc(Cl)cc1)P(=O)(OC)OC (stereo not drawn),.,5.6%,.,-1.1%,-4.2%
CC1(C)CC(=O)C=C(OC(=O)c2ccc(Cl)cc2)C1,-3.7%,6.8%,-15.2,4.6%,14.1µM*
CC(C)c1nn2c(=O)cc(COC(=O)c3cccc(NC(=O)COc4ccc(F)cc4)c3)nc2s1,0.7%[46 µM],.,.,.,.
CCOC(=O)c1c(NC(=O)CSc2nnc(CNc3ccc(F)cc3)o2)sc(C)c1C,7.9%,?,-4.1,1.3%,-19.7%
O=C1NN(c2ccccc2)C(=O)/C1=C\c1cccc(OC(=O)c2cccs2)c1,4.9%,7.94µM*,-6.5,16.9%,2.51µM*
Cn1c(SCC(=O)N/N=C/C=C/c2ccco2)nc2ccccc21,6.5%,14.1µM*,?,1.7%,-25.1%
O=C(Nc1cc(C(F)(F)F)ccc1N1CCOCC1)C1Cc2ccccc2CN1C(=O)c1ccco1 (stereo not drawn),16.0%,22.4µM*,-14.8,-0.7%,?
CC1(C)CC(=O)c2sc(NC(=O)c3cccs3)nc2C1,-8.9%,15.8µM*,-10.1,?,-8.0%
Fc1ccc(-n2c(Cc3ccccc3)nnc2SCc2nc(-c3cccs3)no2)cc1,-11.3%,14.1µM*,?,-1.5%,-17.9%
